Our source for the outcome and AC50 values is PubChem BioAssay (EPA / NIEHS).

As a reminder, the AC50 is the midpoint of the concentration-response curve, whichever way the signal moves.

Calls of active or inactive are those of the source. The calls were made as follows: active = hit-call score of the fitted dose curve at least 0.9, where 1 is the maximum; inactive = score below 0.9.

Read-out in the first test: CYP3A5 (gene 1577)
Put plainly: LTEA_HepaRG_CYP3A5: Life Technologies and Expression Analysis (LTEA) Assay for CYP3A5 using HepaRG (AID 2283493). Particulars: mRNA level, 48 h; actives raise or lower the signal. In short, it runs like this:
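HepaRG plated 48 h, switched to serum-free induction medium, chemicals added 48 h (max 100 uM, half-log, 0.5% DMSO). RNA isolated; CYP3A5 by TaqMan qRT-PCR. Gain/loss vs DMSO.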
In the case of `CC(C)OC(=O)C(C)(C)Oc1ccc(C(=O)c2ccc(Cl)cc2)cc1`, the result was inactive.

On to `CCCC[C@H]1CN(CC2CCOCC2)C(=O)OC12CCN(C1(C)CCN(C(=O)c3c(C)ncnc3C)CC1)CC2`, for which the call was inactive.

As to `CCCCCCCCCCCCCCOS(=O)(=O)O`, the molecule was called inactive.

For `OCC(CO)n1cnc(-c2ccc(F)cc2)c1-c1ccnc(Oc2ccccc2)n1`, the molecule was called inactive.

Take `CC(C)(O)c1ccc(CNC(=O)c2cccnc2Oc2ccc(F)cc2)cc1`: the molecule was classed as inactive.

As for `Cc1cc(SC2=C(O)C[C@@](CCc3ccc(N)cc3)(C(C)C)OC2=O)c(C(C)(C)C)cc1CO`, the result was inactive.

Consider `N[C@@H](Cc1c[nH]c2ccccc12)C(=O)O`, for which the call was inactive.

Take `CC(C)c1cccc(C(C)C)c1`: the outcome was inactive.

For the molecule `CC(=O)S[C@H](C(=O)N[C@H]1Cc2ccccc2[C@H]2CCC[C@@H](C(=O)O)N2C1=O)C(C)C`, the result was inactive.

As to `COc1ccc(C(=O)Nc2nc3ccccc3c(NCc3ccccc3)c2C#N)cc1`, the AC50 was 2.67 µM (active).

Regarding `O=C(Oc1ccccc1)c1cccc(C(=O)Oc2ccccc2)c1`, the outcome was inactive.

With `CN(C)C(=O)NC1(c2ccccc2)CCN(CC[C@@]2(c3ccc(F)c(F)c3)CN(C(=O)c3ccccc3)CCO2)CC1`, the molecule was called inactive.

As to `CC(C)c1cccc(C(C)C)c1NC(=O)NS(=O)(=O)c1cc(C(C)(C)O)co1`, the call was inactive.

Turning to `O=C1c2c(O)cccc2Cc2cccc(O)c21`, the result was inactive.

`O=[Si]=O`: the call was inactive.

On to `CC(N)=O`, for which the result was inactive.

With `CC(C)(C)c1ccccc1`, the molecule was called inactive.

For `Cc1ccc(C(C)(C)C)c(O)c1`, the result was inactive.

Consider `c1ccc2occc2c1`, for which the outcome was inactive.

As for `COC(=O)CCC(=O)OC`, the result was inactive.

Take `CC(=O)CC(c1ccccc1)c1c(O)c2ccccc2oc1=O` (configuration not stated): the outcome was inactive.

For `CCc1cc(C2=C(C(=O)O)N(c3ccccc3C(F)(F)F)S(=O)(=O)c3ccccc32)cc2c1OCO2`, the outcome was inactive.

Turning to `CCCCc1nc2cccnc2n1Cc1ccc(-c2ccccc2-c2nnn[nH]2)cc1`, the molecule was classed as inactive.

`CCCCC(CC)CO` (configuration not stated): the call was inactive.

`CC1=C(C)S(=O)(=O)CCS1(=O)=O`: the call was inactive.

For the molecule `CCCCC(CC)COP(=O)(OCC(CC)CCCC)OCC(CC)CCCC` (configuration not stated), the molecule was called inactive.

With `CC(COCC(C)OC(=O)c1ccccc1)OC(=O)c1ccccc1` (configuration not stated), the molecule was classed as inactive.

On to `CC1(C)C(=O)NC(=O)N1CO`, for which the outcome was inactive.

As to `CCCCCCC(CCCCCCCCCCC(=O)OCC(COC(C)=O)OC(C)=O)OC(C)=O` (configuration not stated), the molecule was classed as inactive.

`O=Cc1ccccc1C=O`: the result was inactive.

Read-out in another test: Fatty Acid-Binding Protein 1 (FABP1), FABP1 (gene 2168)
Put plainly: LTEA_HepaRG_FABP1: Life Technologies and Expression Analysis (LTEA) Assay for Fatty Acid-Binding Protein 1 (FABP1) using HepaRG (AID 2283494). Particulars: mRNA level, 48 h; actives raise or lower the signal. In short, it runs like this:
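HepaRG, 48 h post-plating switched to serum-free induction medium, then dosed 48 h (duplicate, 8 pts, ≤100 uM, 0.5% DMSO). RNA → Fluidigm TaqMan qRT-PCR, FABP1 normed to ACTB/GAPDH/POLR2A. Bidirectional curve fit vs DMSO.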
For the molecule `CCCC[C@H]1CN(CC2CCOCC2)C(=O)OC12CCN(C1(C)CCN(C(=O)c3c(C)ncnc3C)CC1)CC2`, the molecule was called inactive.

In the case of `OCC(CO)n1cnc(-c2ccc(F)cc2)c1-c1ccnc(Oc2ccccc2)n1`, the AC50 is 11.2 µM (active).

Consider `N[C@@H](Cc1c[nH]c2ccccc12)C(=O)O`, for which the molecule was called inactive.

Consider `CC(=O)S[C@H](C(=O)N[C@H]1Cc2ccccc2[C@H]2CCC[C@@H](C(=O)O)N2C1=O)C(C)C`, for which the result was inactive.

As for `CC(C)c1cccc(C(C)C)c1NC(=O)NS(=O)(=O)c1cc(C(C)(C)O)co1`, the AC50 is 43.1 µM (active).

With `O=C1c2c(O)cccc2Cc2cccc(O)c21`, the molecule was called inactive.

Consider `O=[Si]=O`, for which the call was inactive.

In the case of `CC(N)=O`, the molecule was classed as inactive.

Turning to `CC(C)(C)c1ccccc1`, the result was inactive.

In the case of `c1ccc2occc2c1`, the molecule was classed as inactive.

On to `CC(=O)CC(c1ccccc1)c1c(O)c2ccccc2oc1=O` (configuration not stated), for which the result was inactive.

Regarding `CC(COCC(C)OC(=O)c1ccccc1)OC(=O)c1ccccc1` (configuration not stated), the molecule was classed as inactive.

For `CCCCCCC(CCCCCCCCCCC(=O)OCC(COC(C)=O)OC(C)=O)OC(C)=O` (configuration not stated), the molecule was classed as inactive.

Read-out in the next test: Cytochrome P450 4A22 (Homo sapiens) (UniProt Q5TCH4)
Put plainly: LTEA_HepaRG_CYP4A22: Life Technologies and Expression Analysis (LTEA) Assay for Cytochrome P450 4A22 (CYP4A22) using HepaRG (AID 2283495). Particulars: mRNA level, 48 h; actives raise or lower the signal. In a few lines: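 Differentiated HepaRG cells in serum-free induction medium exposed 48 h in duplicate to eight half-log concentrations up to 100 uM in 0.5% DMSO. CYP4A22 mRNA quantified by TaqMan qRT-PCR, normalized to ACTB, GAPDH and POLR2A; bidirectional fit versus DMSO.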
Take `CC(C)OC(=O)C(C)(C)Oc1ccc(C(=O)c2ccc(Cl)cc2)cc1`: the AC50 was 2.19 µM (active).

Take `CCCC[C@H]1CN(CC2CCOCC2)C(=O)OC12CCN(C1(C)CCN(C(=O)c3c(C)ncnc3C)CC1)CC2`: the outcome was inactive.

For the molecule `CCCCCCCCCCCCCCOS(=O)(=O)O`, the result was inactive.

For `OCC(CO)n1cnc(-c2ccc(F)cc2)c1-c1ccnc(Oc2ccccc2)n1`, the AC50 is 16.6 µM (active).

Turning to `CC(C)(O)c1ccc(CNC(=O)c2cccnc2Oc2ccc(F)cc2)cc1`, the half-maximal activity concentration (AC50) is 26.6 µM (active).

Turning to `Cc1cc(SC2=C(O)C[C@@](CCc3ccc(N)cc3)(C(C)C)OC2=O)c(C(C)(C)C)cc1CO`, the AC50 is 1.67 µM (active).

Take `N[C@@H](Cc1c[nH]c2ccccc12)C(=O)O`: the result was inactive.

As for `CC(C)c1cccc(C(C)C)c1`, the molecule was called inactive.

Turning to `CC(=O)S[C@H](C(=O)N[C@H]1Cc2ccccc2[C@H]2CCC[C@@H](C(=O)O)N2C1=O)C(C)C`, the call was inactive.

As for `COc1ccc(C(=O)Nc2nc3ccccc3c(NCc3ccccc3)c2C#N)cc1`, the half-maximal activity concentration (AC50) is 27.1 µM (active).

Take `O=C(Oc1ccccc1)c1cccc(C(=O)Oc2ccccc2)c1`: the result was inactive.

For the molecule `CN(C)C(=O)NC1(c2ccccc2)CCN(CC[C@@]2(c3ccc(F)c(F)c3)CN(C(=O)c3ccccc3)CCO2)CC1`, the half-maximal activity concentration (AC50) is 47.3 µM (active).

As for `CC(C)c1cccc(C(C)C)c1NC(=O)NS(=O)(=O)c1cc(C(C)(C)O)co1`, the AC50 is 31.6 µM (active).

For `O=C1c2c(O)cccc2Cc2cccc(O)c21`, the outcome was inactive.

In the case of `CC(N)=O`, the result was inactive.

As for `CC(C)(C)c1ccccc1`, the molecule was classed as inactive.

For `Cc1ccc(C(C)(C)C)c(O)c1`, the molecule was classed as inactive.

For `c1ccc2occc2c1`, the call was inactive.

Consider `COC(=O)CCC(=O)OC`, for which the molecule was called inactive.

As to `CC(=O)CC(c1ccccc1)c1c(O)c2ccccc2oc1=O` (configuration not stated), the molecule was classed as inactive.

With `CCc1cc(C2=C(C(=O)O)N(c3ccccc3C(F)(F)F)S(=O)(=O)c3ccccc32)cc2c1OCO2`, the AC50 is 41 µM (active).

On to `CCCCc1nc2cccnc2n1Cc1ccc(-c2ccccc2-c2nnn[nH]2)cc1`, for which the molecule was called inactive.

With `CCCCC(CC)CO` (configuration not stated), the result was inactive.

For `CC1=C(C)S(=O)(=O)CCS1(=O)=O`, the AC50 is 50 µM (active).

Consider `CCCCC(CC)COP(=O)(OCC(CC)CCCC)OCC(CC)CCCC` (configuration not stated), for which the molecule was classed as inactive.

As to `CC(COCC(C)OC(=O)c1ccccc1)OC(=O)c1ccccc1` (configuration not stated), the molecule was classed as inactive.

For `CC1(C)C(=O)NC(=O)N1CO`, the outcome was inactive.

`CCCCCCC(CCCCCCCCCCC(=O)OCC(COC(C)=O)OC(C)=O)OC(C)=O` (configuration not stated): the molecule was called inactive.

As to `O=Cc1ccccc1C=O`, the call was inactive.
